# The panel holds about 83,000 compounds, 20% with a hit somewhere; the sample as a whole holds those more often.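 Method: cells in 96-well plates; compound added at one concentration; 48 h incubation; percent growth measured; values under 10 scored active.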 Active and inactive are the calls of the source.
# Test system: MDA-MB-435 melanoma
# Assay: NCI-60 one-dose screen, 48 h (100 = growth as untreated, 0 = no growth, -100 = all killed)
# Settings: 10 µM unless noted
row,SMILES,growth
1,COc1ccc2[nH]c(=O)cc(-n3ncc(C(=O)/C=C/c4cc(OC)c(OC)c(OC)c4)c3C)c2c1,1.51% (active)
2,COc1ccccc1NC(=O)c1ccc(NC(=O)CCl)s1,0.365% (active)
3,Cc1ccc(C(C)C)cc1Oc1cccc(-c2c(-c3ccc(C(F)(F)F)cc3)ncn2C2CCNCC2)n1,-93.4% (active)
4,O=C(c1ccc(O)cc1)C1[C@H](c2ccc(Cl)cc2)[C@@H](c2ccccc2)NC12C(=O)Nc1ccccc12 (some centres not stated),-34% (active)
5,COc1c(B(O)O)cccc1-c1nc2ccc3cn[nH]c3c2c2c1CCCC2,84.2% (inactive)
6,COc1ccc(S(=O)(=O)Nc2ccc(-c3ccc4c(c3)NC(=O)/C4=C\c3ccc[nH]3)cc2)cc1OC,22% (inactive)
7,Cc1ccc2c(c1)nc(-c1ccccc1)n2CC(=O)N=Nc1c(O)[nH]c2ccc(Cl)cc12,-14.2% (active)
8,Cc1nn(-c2ccccc2)c2nc(C)n(CC(=O)N/N=C/c3ccccc3O)c(=O)c12,34.7% (inactive)
9,Cc1cc(C)c2[nH]c(=O)c(C(c3nnnn3Cc3ccc4c(c3)OCO4)N3CCN(C)CC3)cc2c1 (configuration not stated),106% (inactive)
10,FC(F)(F)CN1CCN(CCn2c(C(F)(F)F)cc3c(Cl)ncnc32)CC1,38.7% (inactive)
11,O=C1NC(=NC23CC4CC(CC(C4)C2)C3)N/C1=C\c1ccc2ncccc2c1,-22.6% (active)
12,COc1cc2cc(C(=O)N3C[C@@H](CCl)c4c3cc(OC(=O)N(CCC(=O)N3CCN(C)CC3)C3CCCCC3)c3ccccc43)[nH]c2c(OC)c1OC,-90.8% (active)
